Reference: PubChem BioAssay AID1159580 (chemical genetic matrix, 2015)
Values joined by “and” are separate entries in the source; they are usually repeats but may differ in a detail not shown here. Identical values can stand only once. The whole screen tested about 5,500 compounds, of which about 2,000 (36%) were called active. Inconclusive results (about 18%) are left out. The list shows a part of the results. Values without a mark were called inactive. No stated cut-off is given here; in the data, active means normalized growth mostly below about 0.91 (no sharp cut-off); inconclusive means no clear call, values can overlap the other calls; inactive means mostly above about 0.92.

Test: chemical genetic growth profiling, strain panel (AID 1159580);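 further: tested at 20 µM; growth read once vehicle control cultures reached saturation at 30 °C; 1 = growth at the plate median or of vehicle wells; lower values mean less growth of the strain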
Details: S. cerevisiae deletion strains, growth OD
[1] = locus YAL013W, strain DEP1, hits give low values
[2] = locus YDR150W, strain NUM1, hits give low values
[3] = locus YGR078C, strain PAC10, hits give low values
[4] = locus YJR075W, strain HOC1, hits give low values
[5] = locus YMR263W, strain SAP30, hits give low values
[6] = locus YNL153C, strain GIM3, hits give low values
[7] = locus YNL322C, strain KRE1, hits give low values
[8] = locus YPL055C, strain LGE1, hits give low values
[9] = locus YPL241C, strain CIN2, hits give low values
[10] = locus YAL040C, strain CLN3, hits give low values
[11] = locus YCL061C, strain MRC1 (second series), hits give low values
[12] = locus YDR363W, strain ESC2, hits give low values
[13] = locus YER002W, strain NOP16, hits give low values
[14] = locus YMR307W, strain GAS1, hits give low values
[15] = locus YNL128W, strain TEP1, hits give low values
[16] = locus YNL175C, strain NOP13, hits give low values
[17] = locus YNL197C, strain WHI3, hits give low values
[18] = locus YNL224C, strain SQS1, hits give low values
[19] = locus YOR083W, strain WHI5 (second series), hits give low values

Clc1ccc(Oc2ccnc3cc(Cl)ccc23)cc1
normalized growth [1]: 0.909 (active) | normalized growth (locus YAR019C, strain CDC15, hits give low values): 0.898 | normalized growth (locus YBL105C, strain PKC1, hits give low values): 0.923 | normalized growth (locus YBR135W, strain CKS1, hits give low values): 0.913 | normalized growth (locus YBR136W, strain MEC1, hits give low values): 0.922 | normalized growth (locus YBR160W, strain CDC28, hits give low values): 0.918 | normalized growth (locus YBR229C, strain ROT2, hits give low values): 0.956 | normalized growth (locus YDL017W, strain CDC7, hits give low values): 0.919 | normalized growth (locus YDL028C, strain MPS1, hits give low values): 0.926 | normalized growth (locus YDL101C, strain DUN1, hits give low values): 0.915 and 0.93 | normalized growth (locus YDL108W, strain KIN28, hits give low values): 0.921 | normalized growth (locus YDL132W, strain cdc53, hits give low values): 0.91 | normalized growth (locus YDL214C, strain PRR2, hits give low values): 0.745 | normalized growth (locus YDR052C, strain DBF4, hits give low values): 0.918 | normalized growth (locus YDR054C, strain cdc34, hits give low values): 0.894 | normalized growth [2]: 0.943 | normalized growth (locus YDR226W, strain ADK1, hits give low values): 0.903 | normalized growth (locus YDR477W, strain SNF1, hits give low values): 0.678 (active) | normalized growth (locus YEL061C, strain CIN8, hits give low values): 0.944 | normalized growth (locus YER123W, strain YCK3, hits give low values): 0.517 (active) | normalized growth (locus YER133W, strain GLC7, hits give low values): 0.613 (active) | normalized growth (locus YFL009W, strain cdc4, hits give low values): 0.903 | normalized growth (locus YFL029C, strain CAK1, hits give low values): 0.898 | normalized growth (locus YFR003C, strain YPI1, hits give low values): 0.916 | normalized growth (locus YFR019W, strain FAB1, hits give low values): 0.893 | normalized growth (locus YFR028C, strain CDC14, hits give low values): 0.908 | normalized growth (locus YGR040W, strain KSS1, hits give low values): 0.67 (active) | normalized growth (locus YGR052W, strain FMP48, hits give low values): 0.659 | normalized growth [3]: 0.92 (active) | normalized growth (locus YGR092W, strain DBF2, hits give low values): 0.627 | normalized growth (locus YHR030C, strain SLT2, hits give low values): 0.235 (active) and 0.376 (active) | normalized growth (locus YHR079C, strain IRE1, hits give low values): 0.546 | normalized growth (locus YHR082C, strain KSP1, hits give low values): 0.626 | normalized growth (locus YHR087W, strain rtc3, hits give low values): 0.923 | normalized growth (locus YHR205W, strain SCH9, hits give low values): 0.704 | normalized growth (locus YIL147C, strain SLN1, hits give low values): 0.924 | normalized growth (locus YJL095W, strain BCK1, hits give low values): 0.49 (active) | normalized growth (locus YJL128C, strain PBS2, hits give low values): 0.865 | normalized growth (locus YJL157C, strain FAR1, hits give low values): 0.683 (active) | normalized growth (locus YJR016C, strain ILV3, hits give low values): 0.914 | normalized growth (locus YJR043C, strain POL32, hits give low values): 0.964 | normalized growth (locus YJR066W, strain TOR1 (second series), hits give low values): 0.684 | normalized growth (locus YJR066W, strain TOR1, hits give low values): 0.544 | normalized growth [4]: 0.804 (active) | normalized growth (locus YKL048C, strain ELM1, hits give low values): 0.888 | normalized growth (locus YKL067W, strain YNK1, hits give low values): 0.735 | normalized growth (locus YKL101W, strain HSL1, hits give low values): 0.772 | normalized growth (locus YKL193C, strain SDS22, hits give low values): 0.911 | normalized growth (locus YKL203C, strain TOR2, hits give low values): 0.68 (active) | normalized growth (locus YLR039C, strain RIC1, hits give low values): 0.779 (active) | normalized growth (locus YLR058C, strain SHM2 (second series), hits give low values): 0.951 | normalized growth (locus YLR085C, strain ARP6, hits give low values): 0.499 (active) | normalized growth (locus YLR113W, strain HOG1, hits give low values): 0.379 (active) | normalized growth (locus YLR133W, strain CKI1, hits give low values): 0.772 | normalized growth (locus YLR262C, strain YPT6, hits give low values): 0.817 | normalized growth (locus YLR403W, strain SFP1, hits give low values): 0.675 | normalized growth (locus YML070W, strain DAK1, hits give low values): 0.681 | normalized growth (locus YML094W, strain GIM5, hits give low values): 0.994 | normalized growth (locus YMR001C, strain CDC5, hits give low values): 0.908 | normalized growth (locus YMR205C, strain PFK2 (second series), hits give low values): 0.742 (active) | normalized growth (locus YMR219W, strain ESC1, hits give low values): 0.948 | normalized growth [5]: 0.945 | normalized growth (locus YMR277W, strain FCP1, hits give low values): 0.915 | normalized growth (locus YNL006W, strain LST8, hits give low values): 0.92 | normalized growth (locus YNL020C, strain ARK1, hits give low values): 0.762 | normalized growth [6]: 0.98 | normalized growth (locus YNL161W, strain CBK1, hits give low values): 0.897 (active) | normalized growth (locus YNL183C, strain NPR1, hits give low values): 0.456 (active) | normalized growth (locus YNL207W, strain RIO2, hits give low values): 0.906 | normalized growth (locus YNL222W, strain SSU72, hits give low values): 0.916 | normalized growth (locus YNL298W, strain CLA4 (second series), hits give low values): 0.924 | normalized growth (locus YNL307C, strain MCK1 (second series), hits give low values): 0.701 | normalized growth [7]: 0.947 | normalized growth (locus YNR030W, strain Alg12, hits give low values): 0.802 (active) | normalized growth (locus YOL078W, strain AVO1, hits give low values): 0.904 | normalized growth (locus YOL136C, strain PFK27, hits give low values): 0.668 (active) | normalized growth (locus YOR061W, strain CKA2, hits give low values): 0.792 | normalized growth (locus YOR119C, strain RIO1, hits give low values): 0.684 (active) | normalized growth (locus YOR231W, strain MKK1, hits give low values): 0.489 (active) | normalized growth (locus YOR329C, strain SCD5, hits give low values): 0.912 | normalized growth (locus YPL031C, strain PHO85, hits give low values): 0.599 (active) | normalized growth [8]: 0.887 | normalized growth (locus YPL153C, strain RAD53, hits give low values): 0.659 (active) | normalized growth (locus YPL204W, strain HRR25, hits give low values): 0.598 (active) | normalized growth (locus YPL209C, strain IPL1, hits give low values): 0.918 | normalized growth [9]: 0.638 (active) | normalized growth (locus YPL256C, strain CLN2, hits give low values): 0.447 (active) | normalized growth (locus YPR025C, strain CCL1, hits give low values): 0.914 | normalized growth (locus YPR106W, strain ISR1, hits give low values): 0.896 | normalized growth (locus YPR111W, strain DBF20, hits give low values): 0.89 | normalized growth (locus YPR135W, strain CTF4, hits give low values): 0.325 (active) | normalized growth (strain NNK1, hits give low values): 0.88 (active) | normalized growth (strain TSCII, hits give low values): 0.9

C[C@@H](Oc1ccc(Oc2cnc3ccc(Cl)cc3n2)cc1)C(=O)O
normalized growth [1]: 1.04 | normalized growth [10]: 1.04 | normalized growth [11]: 1 | normalized growth [12]: 1.01 | normalized growth [13]: 0.995 | normalized growth [3]: 1.01 | normalized growth (locus YGR229C, strain SMI1, hits give low values): 1.02 | normalized growth [4]: 1 | normalized growth [5]: 1.01 | normalized growth [14]: 0.983 | normalized growth [15]: 0.996 | normalized growth [16]: 0.984 | normalized growth [17]: 0.996 | normalized growth [18]: 0.997 | normalized growth [7]: 1 | normalized growth [19]: 1 | normalized growth [9]: 1

Clc1cnc(Oc2ccc(Oc3ncc(Cl)cc3Cl)cc2)c(Cl)c1
normalized growth [1]: 1.03 | normalized growth [10]: 1.01 | normalized growth [11]: 1.01 | normalized growth [2]: 1.01 | normalized growth [12]: 1.03 | normalized growth [13]: 0.995 | normalized growth [14]: 1.02 | normalized growth [15]: 1.01 | normalized growth [6]: 1 | normalized growth [16]: 1 | normalized growth [17]: 1.02 | normalized growth [18]: 1.02 | normalized growth [19]: 1.06 | normalized growth [8]: 1.04 | normalized growth [9]: 1.01

NC(=NCc1ccc(Cl)c(Cl)c1)NC(=O)c1nc(Cl)c(N)nc1N
normalized growth [10]: 1.01 | normalized growth [11]: 0.999 | normalized growth [12]: 0.992 | normalized growth [13]: 1.01 | normalized growth [5]: 1.01 | normalized growth [14]: 0.993 | normalized growth [6]: 0.995 | normalized growth [16]: 1.02 | normalized growth [17]: 1.03 | normalized growth [18]: 1.03 | normalized growth [7]: 0.966 | normalized growth [19]: 1.01

CC(=O)OCC1=C(C(=O)O)N2C(=O)[C@@H](NC(=O)CCC[C@@H](N)C(=O)O)[C@H]2SC1
normalized growth [10]: 0.993 | normalized growth [11]: 1 | normalized growth [2]: 1.01 | normalized growth [12]: 1.03 | normalized growth [13]: 1.02 | normalized growth [3]: 0.993 | normalized growth [14]: 0.997 | normalized growth [15]: 0.98 | normalized growth [16]: 1.01 | normalized growth [17]: 1.02 | normalized growth [18]: 1.03 | normalized growth [19]: 1.04 | normalized growth [8]: 1.01 | normalized growth [9]: 1

c1ccc2c(c1)[I+]c1ccccc1-2
normalized growth [1]: 0.513 (active) | normalized growth [10]: 1.05 | normalized growth [11]: 0.63 (active) | normalized growth [12]: 0.302 (active) | normalized growth [13]: 1.02 | normalized growth [4]: 0.429 (active) | normalized growth [16]: 1.03 | normalized growth [17]: 0.958 | normalized growth [18]: 0.892 (active) | normalized growth [19]: 0.569 (active) | normalized growth [9]: 0.517 (active)
